Data: PubChem BioAssay (EPA / NIEHS)
Records with an inconclusive call do not appear. The source made the active and inactive calls. How the source made its calls, unless noted: active means hit-call score of the fitted dose curve at least 0.9, where 1 is the maximum; inactive means score below 0.9.

What was measured:
[1] = molecular target: Paired box protein Pax-6 (Homo sapiens) (UniProt P26367); experiment: ATG_Pax6_CIS: Attagene CIS-FACTORIAL HepG2 Assay for human Paired Box 6 (PAX6) (AID 2282956); conditions: HepG2 CIS-FACTORIAL PAX6 reporter transcription, RNA readout; actives raise or lower the signal
Chain of Paired box protein Pax-6 (Homo sapiens) (P26367 whole entry, looked up): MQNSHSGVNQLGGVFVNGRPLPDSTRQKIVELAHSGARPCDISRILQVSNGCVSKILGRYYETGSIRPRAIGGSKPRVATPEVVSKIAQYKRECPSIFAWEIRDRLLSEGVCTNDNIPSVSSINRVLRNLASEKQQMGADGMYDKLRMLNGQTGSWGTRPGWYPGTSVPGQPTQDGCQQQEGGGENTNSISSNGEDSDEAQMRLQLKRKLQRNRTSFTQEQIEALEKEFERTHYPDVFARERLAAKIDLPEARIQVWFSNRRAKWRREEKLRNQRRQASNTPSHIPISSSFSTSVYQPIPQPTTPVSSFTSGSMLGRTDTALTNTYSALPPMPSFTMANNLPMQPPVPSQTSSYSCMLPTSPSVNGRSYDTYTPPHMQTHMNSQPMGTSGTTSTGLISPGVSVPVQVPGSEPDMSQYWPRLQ
How it was run: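 Transient MRTU transfection of HepG2 → compound exposure 24 h → TriZol RNA, oligo(dT) RT → PCR, 6-FAM primer extension, HpaI cut → capillary electrophoresis; activity fitted both directions against DMSO.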

[2] = ATG_PXRE_CIS: Attagene CIS-FACTORIAL HepG2 Assay for human Pregnane X Receptor Element (PXRE) (AID 2282957); conditions: HepG2 Attagene CIS-FACTORIAL PXRE reporter, mRNA; actives raise or lower the signal
How it was run: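 Cis-element reporter mRNA in human hepatoma HepG2 cells is measured 24 h post-dosing by RT-PCR, primer-extension labeling and capillary electrophoresis; gain or loss of signal is fitted relative to DMSO.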

[3] = ATG_PPRE_CIS: Attagene CIS-FACTORIAL HepG2 Assay for human Peroxisome Proliferator-activated Response Element (PPRE) (AID 2282958); conditions: HepG2 PPRE cis-element reporter, Attagene transcription factor profiling; actives raise or lower the signal
How it was run: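 Endogenous PPRE-driven transcription is measured in HepG2 cells carrying transfected multi-reporter constructs. Reporter transcripts are quantified by RT-PCR, HpaI digestion and capillary electrophoresis 24 h after dosing. DMSO baseline, bidirectional fit.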

[4] = ATG_RORE_CIS: Attagene CIS-FACTORIAL HepG2 Assay for human RAR-related Orphan Receptor Element (RORE) (AID 2282959); conditions: HepG2 Attagene cis-factorial RORE reporter, mRNA; actives raise or lower the signal
How it was run: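 RORE reporter transcripts reflecting endogenous factor activity were read after 24 h compound exposure of transfected HepG2 cells, using reverse transcription, PCR, fluorescent labelling and capillary electrophoresis sizing. Gain or loss fitted against DMSO.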

[5] = ATG_Sox_CIS: Attagene CIS-FACTORIAL HepG2 Assay for human SRY-box transcription factor (SOX) (AID 2282960); conditions: HepG2 Attagene cis-factorial SOX reporter, mRNA; actives raise or lower the signal
How it was run: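 Reporter transcripts, measured by RT-PCR and capillary electrophoresis of labelled fragments, report endogenous SOX transcription factor activity. Transiently transfected human HepG2 cells receive chemical for 24 h; changes in either direction are fitted relative to DMSO.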

[6] = molecular target: Transcription factor Sp1 (Homo sapiens) (UniProt P08047); experiment: ATG_Sp1_CIS: Attagene CIS-FACTORIAL HepG2 Assay for human Specificity Protein 1 (Sp1) (AID 2282961); conditions: HepG2 Sp1 cis-reporter transcription, actives raise or lower the signal
Chain of Transcription factor Sp1 (Homo sapiens) (P08047 whole entry, looked up): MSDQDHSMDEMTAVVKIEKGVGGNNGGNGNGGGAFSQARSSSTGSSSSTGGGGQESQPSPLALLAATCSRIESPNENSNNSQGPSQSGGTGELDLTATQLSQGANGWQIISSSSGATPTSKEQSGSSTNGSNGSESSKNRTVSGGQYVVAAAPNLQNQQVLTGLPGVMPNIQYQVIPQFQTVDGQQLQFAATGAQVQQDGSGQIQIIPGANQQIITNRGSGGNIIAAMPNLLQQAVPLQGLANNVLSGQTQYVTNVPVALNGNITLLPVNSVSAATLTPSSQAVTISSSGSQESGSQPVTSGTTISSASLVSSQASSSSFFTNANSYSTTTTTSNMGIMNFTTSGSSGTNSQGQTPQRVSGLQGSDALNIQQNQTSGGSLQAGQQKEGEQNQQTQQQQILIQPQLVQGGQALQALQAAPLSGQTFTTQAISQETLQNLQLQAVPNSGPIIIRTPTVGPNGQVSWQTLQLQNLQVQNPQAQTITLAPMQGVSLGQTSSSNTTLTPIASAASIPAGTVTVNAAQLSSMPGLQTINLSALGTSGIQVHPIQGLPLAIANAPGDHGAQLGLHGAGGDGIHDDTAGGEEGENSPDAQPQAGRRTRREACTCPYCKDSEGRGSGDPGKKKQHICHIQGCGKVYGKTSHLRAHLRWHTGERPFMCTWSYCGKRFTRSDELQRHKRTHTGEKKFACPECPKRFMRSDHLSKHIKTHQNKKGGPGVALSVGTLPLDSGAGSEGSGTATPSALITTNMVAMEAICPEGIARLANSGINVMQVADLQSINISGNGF
How it was run: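 Read-out is reporter transcript level, measured by RT-PCR and fluorescent capillary electrophoresis after 24 h chemical treatment. System: transiently transfected HepG2 cells reporting endogenous transcription factor activity; gain or loss fitted against DMSO baseline.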

[7] = molecular target: Signal transducer and activator of transcription 3 (Homo sapiens) (UniProt P40763); experiment: ATG_STAT3_CIS: Attagene CIS-FACTORIAL HepG2 Assay for human Signal Transducer and Activator of Transcription 3 (STAT3) (AID 2282963); conditions: HepG2, Attagene cis-factorial STAT3 reporter transcription; actives raise or lower the signal
Chain of Signal transducer and activator of transcription 3 (Homo sapiens) (P40763 whole entry, looked up): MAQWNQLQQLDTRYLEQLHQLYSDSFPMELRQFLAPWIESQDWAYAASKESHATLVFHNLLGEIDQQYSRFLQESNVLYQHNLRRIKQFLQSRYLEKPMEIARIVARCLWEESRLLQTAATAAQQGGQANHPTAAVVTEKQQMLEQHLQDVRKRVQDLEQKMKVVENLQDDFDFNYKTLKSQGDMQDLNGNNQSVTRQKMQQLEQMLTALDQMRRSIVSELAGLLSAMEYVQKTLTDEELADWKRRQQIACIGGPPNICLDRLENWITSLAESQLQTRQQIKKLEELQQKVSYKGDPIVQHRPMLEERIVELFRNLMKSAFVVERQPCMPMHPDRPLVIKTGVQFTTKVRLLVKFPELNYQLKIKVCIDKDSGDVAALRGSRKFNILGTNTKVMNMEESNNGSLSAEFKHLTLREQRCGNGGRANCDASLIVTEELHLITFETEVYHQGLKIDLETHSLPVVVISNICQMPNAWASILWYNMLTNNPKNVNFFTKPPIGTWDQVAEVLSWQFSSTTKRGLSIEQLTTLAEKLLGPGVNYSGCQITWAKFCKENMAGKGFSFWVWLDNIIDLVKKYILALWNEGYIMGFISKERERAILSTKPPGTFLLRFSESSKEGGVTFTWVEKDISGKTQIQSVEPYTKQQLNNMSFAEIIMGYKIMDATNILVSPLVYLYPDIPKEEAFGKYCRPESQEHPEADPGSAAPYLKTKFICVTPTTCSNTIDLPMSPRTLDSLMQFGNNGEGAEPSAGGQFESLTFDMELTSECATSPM
How it was run: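 Transcript-level reporter assay. HepG2 transient MRTU transfection, 24 h exposure, fluorescence detection after RT-PCR and CE; DMSO baseline.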

[8] = ATG_TA_CIS: Attagene CIS-FACTORIAL HepG2 Assay for human TA Basal Promoter (AID 2282964); conditions: HepG2 Attagene CIS-factorial TA basal promoter reporter; actives raise or lower the signal
How it was run: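 HepG2 cells transiently transfected with multiple reporter units under cis promoter elements, reporting endogenous transcription factor activity; this endpoint tracks the TA basal promoter as background control. Reporter mRNA after 24 h dosing measured by RT-PCR/capillary electrophoresis; bidirectional fits versus DMSO.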

[9] = ATG_TCF_b_cat_CIS: Attagene CIS-FACTORIAL HepG2 Assay for human T-Cell-Factor with beta-catenin (TCF/b-cat) (AID 2282965); conditions: HepG2 TCF/beta-catenin cis-reporter transcription, actives raise or lower the signal
How it was run: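 HepG2 cells transiently transfected with multiple cis-promoter-regulated reporter transcription units, so endogenous transcription factor activity is measured. Reporter mRNA read 24 hours after dosing by RT-PCR, fluorescent labelling and capillary electrophoresis; bidirectional fitting against DMSO.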

[10] = ATG_TAL_CIS: Attagene CIS-FACTORIAL HepG2 Assay for human TAL Basal Promoter (AID 2282966); conditions: HepG2 Attagene cis-factorial TAL promoter reporter; actives raise or lower the signal;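 further: background control endpoint measuring basal TAL promoter reporter mRNA not a specific factor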
How it was run: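 In this cell-based multiplex, HepG2 liver cells bearing cis-promoter reporter constructs are dosed for 24 hours. Total RNA is reverse-transcribed and amplified, labelled fragments are sized by capillary electrophoresis, and signal changes are fitted bidirectionally versus DMSO.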

[11] = ATG_TGFb_CIS: Attagene CIS-FACTORIAL HepG2 Assay for human Transforming Growth Factor (TGF) (AID 2282967); conditions: HepG2 Attagene CIS TGFb reporter, mRNA transcription; actives raise or lower the signal
How it was run: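 HepG2 cells transiently transfected with cis-promoter-driven multiple reporter units measure endogenous TF activity; reporter mRNA quantified at 24 h by RT-PCR, FAM labeling, HpaI digestion and capillary electrophoresis. Bidirectional fit vs DMSO.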

[12] = ATG_VDRE_CIS: Attagene CIS-FACTORIAL HepG2 Assay for human Vitamin D Receptor Element (VDRE) (AID 2282968); conditions: HepG2 VDRE cis-reporter transcription, actives raise or lower the signal
How it was run: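 RT-PCR/CE readout of reporter mRNA; HepG2, transient transfection, 24 h dosing; DMSO baseline; bidirectional analysis.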

[13] = molecular target: Nuclear receptor subfamily 1 group I member 3 (Homo sapiens) (UniProt Q14994); experiment: ATG_CAR_TRANS: Attagene TRANS-FACTORIAL HepG2 Assay for human Constitutive Androstane Receptor (CAR) (AID 2282969; active means hit-call score of the fitted dose curve at least 0.9, where 1 is the maximum;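 further: activators raise reporter mRNA above DMSO so AC50 marks induction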); conditions: HepG2 Attagene TRANS-FACTORIAL CAR reporter
Chain of Nuclear receptor subfamily 1 group I member 3 (Homo sapiens) (Q14994 whole entry, looked up, the tested form may be a part): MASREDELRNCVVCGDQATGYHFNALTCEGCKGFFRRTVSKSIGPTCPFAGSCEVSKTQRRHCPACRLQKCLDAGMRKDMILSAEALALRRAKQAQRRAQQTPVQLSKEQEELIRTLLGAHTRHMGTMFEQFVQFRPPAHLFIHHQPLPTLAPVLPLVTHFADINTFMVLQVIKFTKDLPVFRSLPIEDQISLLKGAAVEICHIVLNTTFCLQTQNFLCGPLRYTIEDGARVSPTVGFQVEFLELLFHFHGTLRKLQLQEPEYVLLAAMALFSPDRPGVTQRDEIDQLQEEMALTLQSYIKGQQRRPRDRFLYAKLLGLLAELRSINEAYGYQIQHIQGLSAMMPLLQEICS
How it was run: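 HepG2 cells transiently transfected with multiplexed GAL4-UAS reporter units expressing chimeric NR-Gal4 proteins; compound exposure 24 h. Reporter mRNA measured by RT-PCR, 6-FAM labelling, HpaI digestion and capillary electrophoresis; gain-of-signal fitted against DMSO baseline.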

[14] = molecular target: Estrogen receptor (Homo sapiens) (UniProt P03372); experiment: ATG_ERa_TRANS: Attagene TRANS-FACTORIAL HepG2 Assay for human Estrogen Receptor alpha (ERa) (AID 2282970; active means hit-call score of the fitted dose curve at least 0.9, where 1 is the maximum); conditions: HepG2 Attagene TRANS ERa GAL4 reporter, mRNA
Chain of Estrogen receptor (Homo sapiens) (P03372 whole entry, looked up, the tested form may be a part): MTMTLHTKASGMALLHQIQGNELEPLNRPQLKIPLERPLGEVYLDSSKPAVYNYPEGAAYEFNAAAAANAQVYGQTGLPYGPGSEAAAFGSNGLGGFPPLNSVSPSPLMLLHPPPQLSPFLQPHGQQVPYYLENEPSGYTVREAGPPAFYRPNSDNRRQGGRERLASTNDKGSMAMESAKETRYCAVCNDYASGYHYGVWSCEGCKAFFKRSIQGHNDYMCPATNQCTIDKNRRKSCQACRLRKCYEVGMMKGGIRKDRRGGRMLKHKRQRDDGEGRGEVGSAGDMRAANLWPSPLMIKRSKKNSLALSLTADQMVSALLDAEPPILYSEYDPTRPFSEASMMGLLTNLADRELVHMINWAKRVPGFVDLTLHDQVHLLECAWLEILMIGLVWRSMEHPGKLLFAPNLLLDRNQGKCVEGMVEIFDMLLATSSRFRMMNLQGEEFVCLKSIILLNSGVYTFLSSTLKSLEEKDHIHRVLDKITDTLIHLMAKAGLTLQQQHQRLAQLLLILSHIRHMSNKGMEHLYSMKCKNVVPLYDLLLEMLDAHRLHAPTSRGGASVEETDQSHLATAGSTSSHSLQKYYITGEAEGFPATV
How it was run: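 After 24 h of compound treatment, RNA from HepG2 cells bearing transfected GAL4-UAS reporter constructs is converted to cDNA, amplified and fluorescently labelled. Capillary electrophoresis resolves the ERa-linked reporter; DMSO serves as negative control.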

[15] = molecular target: X-box-binding protein 1 (Homo sapiens) (UniProt P17861); experiment: ATG_Xbp1_CIS: Attagene CIS-FACTORIAL HepG2 Assay for human X-box Binding Protein 1 (XBP1) (AID 2282972); conditions: HepG2 XBP1 cis-element reporter, Attagene multiplex; actives raise or lower the signal
Chain of X-box-binding protein 1 (Homo sapiens) (P17861 whole entry, looked up): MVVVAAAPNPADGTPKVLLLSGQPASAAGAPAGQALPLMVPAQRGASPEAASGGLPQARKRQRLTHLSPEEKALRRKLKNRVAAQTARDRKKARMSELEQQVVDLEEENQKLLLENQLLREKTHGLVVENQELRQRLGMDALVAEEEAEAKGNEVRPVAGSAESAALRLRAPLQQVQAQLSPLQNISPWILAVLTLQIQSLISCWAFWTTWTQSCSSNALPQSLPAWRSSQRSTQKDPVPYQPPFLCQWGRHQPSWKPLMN
How it was run: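 HepG2, transient MRTU transfection (cis-promoter driven), 24 h compound exposure. Total RNA → oligo(dT) RT → PCR → 6-FAM labeling → HpaI cut → CE. Bidirectional fit vs DMSO.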

[16] = ATG_M_19_TRANS: Attagene TRANS-FACTORIAL HepG2 Assay for M19 Transcription Factor (Internal Marker) (AID 2282974; active means hit-call score of the fitted dose curve at least 0.9, where 1 is the maximum); conditions: HepG2 Attagene TRANS-FACTORIAL M19 internal marker reporter
How it was run: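 Background-control readout: after 24 h chemical exposure of transfected HepG2 carrying GAL4-driven reporter units, RNA was reverse-transcribed, amplified, fluorescently labeled and sized by capillary electrophoresis; gain-of-signal fit against DMSO.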

[17] = molecular target: Steroid hormone receptor ERR1 (Homo sapiens) (UniProt P11474); experiment: ATG_ERRa_TRANS: Attagene TRANS-FACTORIAL HepG2 Assay for human Estrogen-Related Receptor alpha (ERRa) (AID 2282971; active means hit-call score of the fitted dose curve at least 0.9, where 1 is the maximum); conditions: HepG2 Attagene TRANS reporter, ERRa transactivation
Chain of Steroid hormone receptor ERR1 (Homo sapiens) (P11474 whole entry, looked up, the tested form may be a part): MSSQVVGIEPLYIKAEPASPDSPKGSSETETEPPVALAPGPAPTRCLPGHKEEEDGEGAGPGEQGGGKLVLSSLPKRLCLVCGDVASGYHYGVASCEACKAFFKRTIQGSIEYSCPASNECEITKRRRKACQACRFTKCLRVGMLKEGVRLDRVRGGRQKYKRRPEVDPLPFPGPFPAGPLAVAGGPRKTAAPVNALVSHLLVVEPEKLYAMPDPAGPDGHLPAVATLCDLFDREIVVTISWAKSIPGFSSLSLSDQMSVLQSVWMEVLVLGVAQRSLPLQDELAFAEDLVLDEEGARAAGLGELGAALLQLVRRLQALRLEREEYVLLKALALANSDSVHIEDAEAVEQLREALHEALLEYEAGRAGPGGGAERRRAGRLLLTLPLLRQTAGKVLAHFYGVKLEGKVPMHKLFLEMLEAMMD
How it was run: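 Transfected HepG2, 24 h dosing, ERRa-Gal4 chimera driving GAL4-UAS reporter. Readout: reporter mRNA via RT-PCR plus capillary electrophoresis (fluorescence). Positive direction vs DMSO control.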

[18] = molecular target: Estrogen-related receptor gamma (Homo sapiens) (UniProt P62508); experiment: ATG_ERRg_TRANS: Attagene TRANS-FACTORIAL HepG2 Assay for human Estrogen-Related Receptor gamma (ERRg) (AID 2282977; active means hit-call score of the fitted dose curve at least 0.9, where 1 is the maximum;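 further: hits increase reporter signal over DMSO so potencies reflect activators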); conditions: HepG2 Attagene TRANS reporter, ERRg transactivation
Chain of Estrogen-related receptor gamma (Homo sapiens) (P62508 whole entry, looked up, the tested form may be a part): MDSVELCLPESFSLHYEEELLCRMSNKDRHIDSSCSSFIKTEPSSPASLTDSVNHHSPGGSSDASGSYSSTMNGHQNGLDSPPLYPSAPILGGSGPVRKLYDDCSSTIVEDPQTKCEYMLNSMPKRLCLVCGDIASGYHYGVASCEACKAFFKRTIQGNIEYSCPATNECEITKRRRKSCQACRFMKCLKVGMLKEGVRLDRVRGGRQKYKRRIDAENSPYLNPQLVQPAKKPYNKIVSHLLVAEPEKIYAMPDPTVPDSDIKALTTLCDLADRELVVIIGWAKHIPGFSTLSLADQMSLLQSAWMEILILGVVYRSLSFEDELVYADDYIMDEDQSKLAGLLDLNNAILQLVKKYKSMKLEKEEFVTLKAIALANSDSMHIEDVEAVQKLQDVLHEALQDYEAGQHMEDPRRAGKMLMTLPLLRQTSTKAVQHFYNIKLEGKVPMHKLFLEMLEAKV
How it was run: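 Transfect HepG2 with multiple GAL4-UAS reporter transcription units; dose chemicals 24 h; isolate RNA, reverse-transcribe with oligo(dT), PCR-amplify, label with 6-FAM, digest with HpaI; size fragments by capillary electrophoresis. DMSO serves as negative control.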

[19] = ATG_GAL4_TRANS: Attagene TRANS-FACTORIAL HepG2 Assay for GAL4 (Internal Marker) (AID 2282976; active means hit-call score of the fitted dose curve at least 0.9, where 1 is the maximum); conditions: HepG2 Attagene TRANS GAL4 internal marker reporter
How it was run: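 RT-PCR/capillary electrophoresis readout of reporter mRNA. HepG2, transient MRTU transfection (GAL4-UAS reporters), 24 h compound exposure. Background-control endpoint, positive direction vs DMSO baseline.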

COC(=O)CCC(=O)OC
outcome [1]: inactive
outcome [2]: inactive
outcome [3]: inactive
outcome [4]: inactive
outcome [5]: inactive
outcome [6]: inactive
outcome [7]: inactive
outcome [8]: inactive
outcome [9]: inactive
outcome [10]: inactive
outcome [11]: inactive
outcome [12]: inactive
outcome [13]: inactive
outcome [14]: inactive
outcome [15]: inactive
outcome [16]: inactive

CCCCCCCCCC[N+](C)(C)[O-]
outcome [1]: inactive
AC50 [2]: 79 µM (active)
outcome [3]: inactive
outcome [4]: inactive
outcome [5]: inactive
outcome [6]: inactive
outcome [7]: inactive
outcome [8]: inactive
outcome [9]: inactive
outcome [10]: inactive
outcome [11]: inactive
outcome [12]: inactive
outcome [17]: inactive
outcome [15]: inactive
outcome [16]: inactive
outcome [18]: inactive

CCOCCOCCO
outcome [1]: inactive
outcome [2]: inactive
outcome [3]: inactive
outcome [4]: inactive
outcome [5]: inactive
outcome [6]: inactive
outcome [7]: inactive
outcome [8]: inactive
outcome [9]: inactive
outcome [10]: inactive
outcome [11]: inactive
outcome [17]: inactive
outcome [15]: inactive
outcome [16]: inactive
outcome [19]: inactive
outcome [18]: inactive

CCCCCCCCCCCCCCCCO
outcome [1]: inactive
outcome [2]: inactive
outcome [3]: inactive
outcome [4]: inactive
outcome [5]: inactive
outcome [6]: inactive
outcome [7]: inactive
outcome [8]: inactive
AC50 [9]: 159 µM (active)
outcome [10]: inactive
outcome [11]: inactive
outcome [12]: inactive
outcome [13]: inactive
outcome [14]: inactive
outcome [15]: inactive

CS(=O)(=O)c1ccc([C@@H](C[C@H]2CCC(=O)C2)C(=O)Nc2cnccn2)cc1Cl
outcome [1]: inactive
outcome [2]: inactive
outcome [3]: inactive
outcome [4]: inactive
outcome [5]: inactive
outcome [6]: inactive
outcome [7]: inactive
outcome [8]: inactive
outcome [9]: inactive
outcome [10]: inactive
outcome [11]: inactive
outcome [12]: inactive
outcome [14]: inactive
outcome [15]: inactive
outcome [16]: inactive

O=C1NC(=O)C(c2ccccc2)(c2ccccc2)N1
outcome [1]: inactive
outcome [2]: inactive
outcome [3]: inactive
outcome [4]: inactive
outcome [5]: inactive
outcome [6]: inactive
outcome [7]: inactive
outcome [8]: inactive
outcome [9]: inactive
outcome [10]: inactive
outcome [11]: inactive
outcome [15]: inactive

O=C1O[C@H]([C@H](O)CO)C(O)=C1O
outcome [1]: inactive
outcome [2]: inactive
outcome [3]: inactive
outcome [4]: inactive
outcome [5]: inactive
outcome [6]: inactive
outcome [7]: inactive
outcome [8]: inactive
outcome [9]: inactive
outcome [10]: inactive
outcome [11]: inactive
outcome [15]: inactive
outcome [16]: inactive
outcome [19]: inactive

Cn1cnc2c1c(=O)[nH]c(=O)n2C
outcome [1]: inactive
outcome [2]: inactive
outcome [3]: inactive
outcome [4]: inactive
outcome [5]: inactive
outcome [6]: inactive
outcome [7]: inactive
outcome [8]: inactive
outcome [9]: inactive
outcome [10]: inactive
outcome [11]: inactive
outcome [12]: inactive
outcome [15]: inactive
outcome [19]: inactive
